A short description of experiment [1]: qHTS assay to identify small molecule antagonists of the sonic hedgehog signaling (Shh) pathway (AID 1259369; calls by dose curve; note: nearly all actives have a fitted effect of over 45% in size; note: potency is the fitted concentration of half-maximal effect). In a few lines: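 Gli1 transcriptional reporter (firefly Luc) in NIH/3T3 background, conditioned-medium activated. 24hr exposure, luminescence endpoint.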
Experiment [2] can be described thus: qHTS assay to identify small molecule agonists of the androgen receptor (AR) signaling pathway in the presence of an antagonist - cell viability counter screen (AID 1259379). Note: nearly all actives have a fitted effect of over 25% in size. Note: potency is the fitted concentration of half-maximal effect. In a few lines:
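Counter screen for cell viability run in parallel with the AR agonist-mode luciferase assay. MDA-kb2 cells were co-treated with nilutamide (3.0uM final) and compounds, then incubated 16 hr at 37C, and CellTiter-Fluor fluorescence was measured.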
On the technique in general: In qHTS, concentration-response curves come from the screen itself.

Experiment [3] can be described thus: qHTS assay to identify small molecule agonists of the estrogen receptor beta (ER-beta) signaling pathway - cell viability counter screen (AID 1259380). Note: nearly all actives have a fitted effect of over 30% in size. Note: potency is the fitted concentration of half-maximal effect. Put shortly: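 In this qHTS counter screen, HEK293T cells carrying an ER-beta/UAS beta-lactamase reporter, grown in 2% charcoal-stripped FBS, received compound for 16 hr; ATP-based CellTiter-Glo luminescence was then read after 30 min at room temperature.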

Experiment [4] is described as follows: qHTS assay to identify small molecule antagonists of the estrogen receptor beta (ER-beta) signaling pathway - cell viability counter screen (AID 1259382). Note: nearly all actives have a fitted effect of over 55% in size. Note: potency is the fitted concentration of half-maximal effect. Put shortly: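 HEK293T ER-beta-UAS-bla, 2% charcoal-stripped FBS; compounds + 1nM E2 16 hr 37C; CellTiter-Glo luminescence, 30 min RT.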
Experiment [5] can be described thus: qHTS assay to identify small molecule agonists or antagonists of the thyroid stimulating hormone receptor (TSHR) signaling pathway - wild type cell line counter screen (AID 1259384; calls by dose curve). In a few lines:
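Wild-type HEK293 cells were plated 18 h at 37 C/5% CO2, pin-dosed with compound plus Ro20-1724 medium, held 30 min at room temperature, then given cAMP-d2 and anti-cAMP-cryptate; fluorescence was read after 1 h. Fifteen concentrations, triplicate.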

The target of experiment [6] is Thyrotropin receptor (Homo sapiens) (UniProt P16473). Put plainly: qHTS assay to identify small molecule antagonists of the thyroid stimulating hormone receptor (TSHR) signaling pathway (AID 1259385; calls by dose curve; note: nearly all actives have a fitted effect of over 20% in size). In a few lines: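 TSHR-HEK293 cells were plated and held 18 h at 37C/5% CO2, then given compound plus Ro20-1724 and stimulated with TSH at 1.5 ng/mL final. After 30 min at room temperature, cAMP was detected with cAMP-d2/anti-cAMP-cryptate (1 h) by fluorescence.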
Thyrotropin receptor (Homo sapiens), sequence (P16473 whole entry, looked up): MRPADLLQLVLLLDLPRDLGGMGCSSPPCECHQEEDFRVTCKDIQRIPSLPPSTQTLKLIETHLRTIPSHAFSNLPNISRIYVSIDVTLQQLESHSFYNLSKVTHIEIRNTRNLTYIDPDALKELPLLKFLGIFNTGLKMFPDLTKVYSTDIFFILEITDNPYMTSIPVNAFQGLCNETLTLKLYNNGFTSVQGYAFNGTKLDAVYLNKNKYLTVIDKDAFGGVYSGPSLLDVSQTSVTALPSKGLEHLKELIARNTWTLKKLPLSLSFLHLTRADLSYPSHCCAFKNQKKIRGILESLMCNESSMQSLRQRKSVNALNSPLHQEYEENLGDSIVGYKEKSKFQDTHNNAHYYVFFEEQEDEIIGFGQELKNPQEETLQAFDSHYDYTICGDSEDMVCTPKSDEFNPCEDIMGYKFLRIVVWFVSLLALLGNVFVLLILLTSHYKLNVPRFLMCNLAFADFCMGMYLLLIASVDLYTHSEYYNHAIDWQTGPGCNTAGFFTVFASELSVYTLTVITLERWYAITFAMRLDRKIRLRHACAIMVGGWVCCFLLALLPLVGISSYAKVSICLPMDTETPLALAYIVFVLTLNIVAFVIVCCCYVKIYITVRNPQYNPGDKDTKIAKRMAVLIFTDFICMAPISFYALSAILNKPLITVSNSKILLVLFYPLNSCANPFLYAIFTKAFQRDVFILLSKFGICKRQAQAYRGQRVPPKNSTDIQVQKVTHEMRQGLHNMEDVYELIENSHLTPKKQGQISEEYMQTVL

Experiment [7] in a line: qHTS assay to identify small molecule agonists of the estrogen receptor alpha (ER-alpha) signaling pathway in the presence of an antagonist - cell viability counter screen (AID 1259386).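 Note: cells exposed to compounds for 22 h at 37 °C before the viability read; nearly all actives have a fitted effect of over 30% in size.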 Note: potency is the fitted concentration of half-maximal effect. In a few lines:
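Steps: 5-day stripped-FBS culture; seed and incubate 24hr; add ICI-182,780 (10.0nM final); pin 15-point compound titration; incubate 22hr at 37C; add CellTiter-Fluor at 21hr; read fluorescence.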

Experiment [8] has as its target Progesterone receptor (Homo sapiens) (UniProt P06401). Kind of experiment: qHTS assay to identify small molecule agonists of the progesterone receptor (PR) signaling pathway (AID 1346784; calls by dose curve; note: nearly all actives have a fitted effect of over 30% in size). In a few lines:
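Agonist mode, quantitative HTS format in a HEK 293T line expressing a UAS-controlled beta-lactamase reporter; 16 hr compound exposure at 37C in 2% charcoal-stripped FBS, then LiveBLAzer B/G FRET fluorescence.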

The target is the same in experiment [9]. Put plainly: qHTS assay to identify small molecule antagonists of the progesterone receptor (PR) signaling pathway (AID 1346795; active = well fitted inhibition curve with a large enough effect in the signal ratio in the repeat runs, not every such curve was filed as active; the % refers to the signal ratio). Put shortly: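 HEK293T PR-UAS-bla reporter cells in charcoal-stripped serum (2%) received compound after a 6 hr settling period, followed by R5020 agonist at 1 nM final; 16 hr incubation preceded the FRET substrate step and fluorescence measurement.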

The nature of experiment [10]: qHTS assay to identify small molecule agonists of the progesterone receptor (PR) signaling pathway - cell viability counter screen (AID 1346799; calls by dose curve; note: nearly all actives have a fitted effect of over 45% in size; note: potency is the fitted concentration of half-maximal effect). In a few lines: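 Counter screen for cytotoxicity: compound-treated PR-UAS-bla HEK293T cells (16 hr, 37C, 5% CO2) were assayed with CellTiter-Glo, luminescence measured after 30 min at room temperature.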
Experiment [11] is described as follows: qHTS assay to identify small molecule antagonists of the TGF-beta/Smad signaling pathway - cell viability counter screen (AID 1346824). Note: nearly all actives have a fitted effect of over 50% in size. In a few lines:
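SBE-bla HEK 293T cells were plated overnight at 37 C, then given compounds in DMSO plus TGF-beta1 (added as 0.25 ng/mL solution) for 5 hr. After the bla read, CellTiter-Glo was added to the same wells and luminescence read after 30 min at room temperature.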

A short description of experiment [12]: qHTS assay to identify small molecule agonists of the TGF-beta/Smad signaling pathway - cell viability counter screen (AID 1346829). Note: top concentration of the series differs between compounds; nearly all actives have a fitted effect of over 45% in size. In a few lines:
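CellTiter-Glo luminescence readout; SBE-bla HEK 293T cells, overnight plating, compound 5 hr at 37 C/5% CO2, then bla substrate 2 hr RT, then CellTiter-Glo 30 min RT.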

The nature of experiment [13]: qHTS assay to identify small molecule agonists of the TGF-beta/Smad signaling pathway (AID 1346859; active = well fitted activation curve with a large enough effect in the signal ratio in the repeat runs, not every such curve was filed as active; the % refers to the signal ratio; note: series mostly up to about 77 µM). Put shortly: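 Smad-responsive beta-lactamase reporter cells (HEK 293T) received compounds from DMSO stocks after overnight attachment, were incubated 5 hr, then treated 2 hr with FRET substrate before dual-emission fluorescence measurement (405 nm excitation).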
The target in experiment [14] is Thyrotropin-releasing hormone receptor (Homo sapiens) (UniProt P34981). Put plainly: qHTS assay to identify small molecule antagonists of the thyrotropin-releasing hormone receptor (TRHR) signaling pathway (AID 1346877; active = well fitted inhibition curve with a large enough effect in the repeat runs, not every such curve was filed as active; note: series mostly up to about 51 µM). In a few lines:
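Human TRHR in HEK293 cells; inhibition of the intracellular calcium rise triggered by 1 nM TRH was followed by fluorescence over 3 min. Compounds were run at 15 concentrations, three replicates each.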

For experiment [15] the target is unchanged. Put plainly: qHTS assay to identify small molecule agonists of the thyrotropin-releasing hormone receptor (TRHR) signaling pathway (AID 1346891; calls by dose curve;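 note: HEK293 cells expressing TRHR with calcium dye readout; series mostly up to about 58 µM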). In a few lines: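 Agonist-mode calcium mobilisation screen: TRHR-transfected HEK293 cells cultured overnight (18 h), dye-loaded for 2 h at 37 °C, exposed to compounds, and monitored by fluorescence for 3 min.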

In experiment [16] the target is Estrogen receptor (Homo sapiens) (UniProt P03372). Put plainly: qHTS assay to identify small molecule agonists of the estrogen receptor alpha (ER-alpha) signaling pathway in the presence of an antagonist (AID 1259383; calls by dose curve; note: top concentration of the series differs between compounds; nearly all actives have a fitted effect of over 15% in size). In a few lines: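 ER-alpha agonism measured under antagonist challenge: 10.0nM ICI-182,780 (final) plus compound, 15 concentrations, 22hr, VM7Luc4E2 ERE-luciferase cells. Read by luminescence.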
Estrogen receptor (Homo sapiens), sequence (P03372 whole entry, looked up): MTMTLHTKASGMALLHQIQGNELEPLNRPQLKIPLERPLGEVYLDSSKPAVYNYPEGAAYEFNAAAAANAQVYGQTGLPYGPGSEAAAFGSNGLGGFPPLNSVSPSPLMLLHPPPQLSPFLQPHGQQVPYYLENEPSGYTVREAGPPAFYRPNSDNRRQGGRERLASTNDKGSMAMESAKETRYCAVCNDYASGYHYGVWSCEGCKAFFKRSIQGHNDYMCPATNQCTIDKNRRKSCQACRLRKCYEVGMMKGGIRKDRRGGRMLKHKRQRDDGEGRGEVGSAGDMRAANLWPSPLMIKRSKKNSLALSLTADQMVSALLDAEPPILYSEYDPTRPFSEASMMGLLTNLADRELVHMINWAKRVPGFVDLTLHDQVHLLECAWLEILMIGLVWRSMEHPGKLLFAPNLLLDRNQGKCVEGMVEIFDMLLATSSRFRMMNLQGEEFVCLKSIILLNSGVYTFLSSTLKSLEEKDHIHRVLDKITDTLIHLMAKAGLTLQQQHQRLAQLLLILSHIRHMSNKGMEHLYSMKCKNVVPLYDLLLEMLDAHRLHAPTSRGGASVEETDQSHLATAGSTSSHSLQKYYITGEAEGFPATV

Experiment [17] can be described thus: qHTS assay to identify small molecule antagonists of the progesterone receptor (PR) signaling pathway - cell viability counter screen (AID 1346798). Note: series mostly up to about 92 µM; nearly all actives have a fitted effect of over 50% in size. In a few lines:
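Same-well multiplex: after 16 hr at 37C with compound and R5020 stimulation, HEK293T cells carrying a UAS-bla reporter received LiveBLAzer substrate (2 hr RT), then CellTiter-Glo (30 min RT) for luminescent viability.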

Values joined by “and” are separate entries in the source; they are usually repeats but may differ in a detail not shown here. Equal entries are not always repeated. Inconclusive results are not listed. The source holds several records for some structures; these can differ, active in one and inactive in another. Active and inactive are the calls of the source. Unless noted, calls come from the whole dose curve; as a rule, active = well fitted curve in the direction sought with a large enough effect in the repeat runs; inconclusive = weak or mixed curves; inactive = no such curve, though single readings can be large; an effect the other way counts as inactive or inconclusive.

Progesterone receptor (Homo sapiens), sequence (P06401 whole entry, looked up): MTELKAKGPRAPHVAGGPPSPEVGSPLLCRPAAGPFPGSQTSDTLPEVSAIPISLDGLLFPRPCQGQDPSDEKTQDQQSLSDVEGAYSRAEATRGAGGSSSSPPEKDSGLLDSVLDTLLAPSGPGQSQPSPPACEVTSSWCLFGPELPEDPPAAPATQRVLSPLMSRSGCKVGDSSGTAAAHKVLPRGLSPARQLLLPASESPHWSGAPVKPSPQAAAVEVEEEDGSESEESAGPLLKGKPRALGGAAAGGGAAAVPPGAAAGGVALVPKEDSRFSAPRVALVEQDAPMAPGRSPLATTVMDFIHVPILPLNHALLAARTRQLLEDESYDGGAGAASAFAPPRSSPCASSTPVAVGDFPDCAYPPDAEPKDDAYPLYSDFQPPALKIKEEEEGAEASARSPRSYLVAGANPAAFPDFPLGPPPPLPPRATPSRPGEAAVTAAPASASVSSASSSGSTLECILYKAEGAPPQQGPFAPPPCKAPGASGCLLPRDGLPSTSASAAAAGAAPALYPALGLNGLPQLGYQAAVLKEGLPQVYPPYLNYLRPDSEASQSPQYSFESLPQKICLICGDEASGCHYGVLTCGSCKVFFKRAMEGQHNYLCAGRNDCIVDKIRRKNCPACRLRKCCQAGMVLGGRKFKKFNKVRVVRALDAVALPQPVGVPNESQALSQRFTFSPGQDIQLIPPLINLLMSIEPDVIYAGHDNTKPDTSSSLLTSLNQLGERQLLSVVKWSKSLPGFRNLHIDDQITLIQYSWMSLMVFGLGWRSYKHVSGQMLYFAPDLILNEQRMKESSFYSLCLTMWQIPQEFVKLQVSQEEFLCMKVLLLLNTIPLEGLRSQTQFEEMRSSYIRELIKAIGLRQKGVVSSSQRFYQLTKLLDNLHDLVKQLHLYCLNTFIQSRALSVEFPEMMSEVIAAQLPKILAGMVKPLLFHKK
Thyrotropin-releasing hormone receptor (Homo sapiens), sequence (P34981 whole entry, looked up): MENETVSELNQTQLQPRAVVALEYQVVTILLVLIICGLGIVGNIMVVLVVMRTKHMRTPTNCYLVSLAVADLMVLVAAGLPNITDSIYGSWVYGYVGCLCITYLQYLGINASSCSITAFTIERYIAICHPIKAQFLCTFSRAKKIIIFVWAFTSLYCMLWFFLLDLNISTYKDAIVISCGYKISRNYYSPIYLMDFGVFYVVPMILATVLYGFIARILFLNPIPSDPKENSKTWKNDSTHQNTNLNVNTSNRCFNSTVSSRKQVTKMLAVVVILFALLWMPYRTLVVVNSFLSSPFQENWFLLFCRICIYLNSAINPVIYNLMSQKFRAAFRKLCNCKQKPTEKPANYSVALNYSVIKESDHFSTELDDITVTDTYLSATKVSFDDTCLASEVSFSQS

Consider `CC1=CC(=O)CC(C)(C)C1`, for which the Potency result in experiment [1], in experiment [2], in [5], in experiment [6], in experiment [7] and in experiment [8] was “inactive” throughout. For the same compound, the Potency entry in experiment [9], in experiment [11], in experiment [12], in [13] and in experiment [14] was “inactive” each time. The Potency in experiment [3] was 6.29 µM (active); in [4], 14.1 µM (active) and inactive; in experiment [10], 19.9 µM (active). In addition, the outcome in [15] was inactive.

Turning to `COc1ccc2cc3[n+](cc2c1OC)CCc1cc2c(cc1-3)OCO2`, the Potency entry in [1], in [4], in experiment [16], in [8], in experiment [9] and in experiment [17] was “inactive” in each case. The Potency entry in [11], in experiment [12], in experiment [13] and in [14] was “inactive” each time. Besides, the Potency was 4.89 µM (active) and 8.41 µM (active) in [2]; 48.9 µM (active) in [3]; 27.5 µM (active) and 26.6 µM (active) in [7]. In [15], the call was inactive.

For the compound `NC(N)=S`, the Potency result in experiment [1], in experiment [2], in [3], in experiment [4], in [16] and in experiment [5] was “inactive” each time. For the same compound, the Potency result in [6], in [7], in [8], in [9], in experiment [17] and in experiment [10] was “inactive” throughout. The Potency entry in experiment [11], in [12], in experiment [13] and in [14] was “inactive” in each case. The compound was called inactive in experiment [15].

As to `Brc1ccc(Oc2ccc(Br)cc2)cc1`, the Potency entry in [1], in experiment [2], in [3], in experiment [4], in experiment [7] and in experiment [8] was “inactive” in each case. The Potency result in experiment [9], in [17], in [10], in [11], in experiment [12] and in experiment [13] was “inactive” each time. The Potency entry in experiment [14] was “inactive”. For the same compound, the call in [15] was inactive.

Consider `O=C(O)C1=NN(c2ccc(S(=O)(=O)O)cc2)C(=O)C1`, for which the Potency entry in experiment [1], in experiment [2], in [3], in experiment [4], in [16] and in experiment [6] was “inactive” in each case. For the same compound, the Potency entry in [7], in [8], in experiment [9], in experiment [17], in experiment [10] and in [11] was “inactive” each time. For the same compound, the Potency result in experiment [12], in experiment [13] and in experiment [14] was “inactive” throughout. Also, the call in [15] was inactive.

Turning to `CCOC(=O)CC(=O)OCC`, the Potency result in experiment [1], in experiment [2], in experiment [3], in experiment [4], in experiment [5] and in experiment [6] was “inactive” each time. Besides, the Potency entry in experiment [7], in [8], in experiment [9], in experiment [17], in [10] and in experiment [11] was “inactive” throughout. For the same compound, the Potency result in experiment [12], in experiment [13] and in experiment [14] was “inactive” each time. Moreover, the compound was classed as inactive in experiment [15].

On to `CC(=O)c1nccs1`, for which the Potency result in experiment [1], in experiment [2], in [3], in experiment [4], in experiment [16] and in [6] was “inactive” each time. The Potency result in experiment [7], in experiment [8], in experiment [9], in experiment [17], in experiment [10] and in experiment [11] was “inactive” each time. Besides, the Potency entry in [12], in [13] and in [14] was “inactive” throughout. Moreover, the compound was called inactive in experiment [15].

As for `OB(O)O`, the Potency result in experiment [1], in experiment [2], in [3], in experiment [4], in experiment [16] and in experiment [5] was “inactive” each time. In addition, the Potency entry in experiment [6], in experiment [7], in [8], in experiment [9], in experiment [17] and in [10] was “inactive” throughout. Further, the Potency entry in experiment [11], in experiment [12], in experiment [13] and in experiment [14] was “inactive” in each case. For the same compound, the result in experiment [15] was inactive.

For `O=C1OC(=O)c2c(Cl)c(Cl)c(Cl)c(Cl)c21`, the Potency result in [1], in experiment [2], in experiment [3], in experiment [4], in experiment [5] and in experiment [6] was “inactive” in each case. The Potency result in experiment [7], in experiment [8], in experiment [9], in [17], in experiment [10] and in experiment [11] was “inactive” each time. Further, the Potency entry in experiment [12], in [13] and in experiment [14] was “inactive” each time. The outcome in experiment [15] was inactive.

As for `Cc1ccccc1C=O`, the Potency result in [1], in [2], in experiment [3], in experiment [4], in experiment [16] and in experiment [5] was “inactive” throughout. For the same compound, the Potency entry in experiment [6], in experiment [7], in experiment [8], in [9], in experiment [17] and in experiment [10] was “inactive” throughout. Also, the Potency result in experiment [11], in experiment [12], in experiment [13] and in experiment [14] was “inactive” each time. The result in [15] was inactive.

For `O=C(c1ccccc1)c1ccc(O)c(O)c1O`, the figures for the Potency in [1] and in experiment [7] were 54.9 µM (active) and 61.6 µM (active), respectively. Besides, the Potency entry in experiment [3], in [4], in experiment [16], in experiment [5], in experiment [8] and in [17] was “inactive” throughout. Moreover, the Potency entry in experiment [10], in experiment [11], in experiment [12], in [13] and in experiment [14] was “inactive” in each case. The compound was classed as inactive in experiment [15].

In the case of `O=C(NCC1CCCCN1)c1cc(OCC(F)(F)F)ccc1OCC(F)(F)F` (stereo not drawn), in experiment [1], the Potency was 19 µM (active) and inactive. Moreover, the Potency result in experiment [2], in experiment [3], in experiment [4], in experiment [5], in [6] and in experiment [7] was “inactive” in each case. For the same compound, the Potency result in experiment [8], in experiment [9], in experiment [17], in experiment [10], in experiment [11] and in experiment [12] was “inactive” in each case. Moreover, the Potency result in experiment [13] and in [14] was “inactive” each time. Also, in experiment [15], the outcome was inactive.

These data come from PubChem BioAssay (Tox21).
